Measurements published in PubChem BioAssay (NCI).
This is part of a sample that, as a whole, favours compounds with a hit. Of some 79,000 tested, about 15% had one in any assay. A number with no mark means an inactive call. The source made the active and inactive calls. Rule as the data show it: active = growth inhibition above about 70%; inactive = the rest.

Tests used:
[1] = NCI Yeast Anticancer Drug Screen. Data for the rad50 strain (AID 155);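 also: 0% = growth of vehicle-only cultures of the same strain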; details: S. cerevisiae rad50 strain growth inhibition; at 50.0 µM; stronger effect = higher value
Procedure, shortened: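 Readout: growth inhibition relative to vehicle-treated cultures. Compound exposure was carried out in a genetically defined yeast strain deficient in DNA damage repair.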

[2] = NCI Yeast Anticancer Drug Screen. Data for the mec2-1 strain (AID 157); details: S. cerevisiae mec2-1 strain, at 50.0 µM, stronger effect = higher value
Procedure, shortened: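 Yeast mec2-1 mutant treated with compound. Readout: growth inhibition vs vehicle controls.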

[3] = NCI Yeast Anticancer Drug Screen. Data for the sgs1 mgt1 strain (AID 161);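 also: 0% = growth of cultures given vehicle only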; details: S. cerevisiae sgs1 mgt1 strain, at 50.0 µM, stronger effect = higher value
Procedure, shortened: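 Test agents were incubated with a DNA-repair-mutant yeast strain. Growth was then read and compared against vehicle-treated controls.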

[4] = NCI Yeast Anticancer Drug Screen. Data for the cln2 rad14 strain (AID 165);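 also: 0% = growth equal to vehicle treated cultures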; details: S. cerevisiae cln2 rad14 strain, at 50.0 µM, stronger effect = higher value
Procedure, shortened: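 cln2 rad14 yeast strain; compound exposure; growth inhibition read vs vehicle controls.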

[5] = NCI Yeast Anticancer Drug Screen. Data for the bub3 strain (AID 167); details: S. cerevisiae bub3 mutant strain, at 50.0 µM, stronger effect = higher value
Procedure, shortened: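 Readout: yeast growth inhibition, expressed relative to vehicle-only wells. The test organism is a mutant strain from a panel with lesions in DNA repair or checkpoint genes.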

[6] = NCI Yeast Anticancer Drug Screen. Data for the mlh1 rad18 strain (AID 175); details: S. cerevisiae mlh1 rad18 strain growth inhibition; at 50.0 µM; stronger effect = higher value
Procedure, shortened: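 Yeast w/ defined DNA-repair lesions; compound exposure; growth vs vehicle controls → % inhibition.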

Row | Compound | growth inhibition [1] | growth inhibition [2] | growth inhibition [3] | growth inhibition [4] | growth inhibition [5] | growth inhibition [6]
1 | CC1[N-]C(/C=N/O)NC(C)N1.CC1[N-]C(/C=N/O)NC(C)N1.[Br][Ni+2][Br] (configuration not stated) | -14.9% | -10% | -22.3% | -19% | 0.65% | -15.7%
2 | O=P(NCCCl)(NCCCl)Oc1ccccc1 | -19.5% | -0.5% | -18.8% | -16.1% | -7.25% | -13.1%
3 | N#CC(N)c1ccccc1 (configuration not stated) | 13.7% | -14.9% | 17.4% | 1.45% | 14.1% | 12.6%
4 | C1=C(c2ccccc2)CCN(C2(c3ccccc3)CCCCC2)C1 | -5.6% | 0.75% | -4.2% | -33.5% | 16.5% | 9.35%
5 | O=C(NCCO)c1cc([N+](=O)[O-])cc([N+](=O)[O-])c1 | -37.9% | -4.25% | -1.25% | -25.9% | -11.7% | 3.4%
6 | NC(C/C=C/P(=O)(O)O)C(=O)O (configuration not stated) | -20.4% | -17.1% | -14.8% | 13.2% | 19.9% | -33%
7 | CCCCCCCCP(=O)(O)OP(=O)(O)OCC1OC(n2ccc(N)nc2=O)C(O)C1O (configuration not stated) | -11.2% | -20.1% | -9.55% | 7.15% | -12.2% | -9%
8 | COc1ccc2c(c1OC)C13CCN(C)C(C2)C12C=CC(=O)C3c1c(OC)ccc(OC)c12 (configuration not stated) | 37.4% | 6.95% | 24.2% | 18.8% | 4.2% | 27.2%
9 | ClC1OC(Cl)(Cl)C(Cl)(Cl)OC1(Cl)Cl (configuration not stated) | 7.7% | 3.75% | 35% | -4.25% | 18.8% | 45.9%
10 | C1CC[N-]CC1.C1CC[N-]CC1.[Cl][Pt+2]([Cl])([Cl])[Cl] | 4.65% | -10.3% | 7.8% | -48.9% | -0.8% | -18.8%
11 | Nc1ccc(C(=O)N/N=C/c2ccc(N(CCBr)CCBr)cc2)cc1 | 42.9% | 22.4% | 25.5% | 1.95% | 5.3% | 54.2%
12 | CCCCS(=O)(=O)C(c1ccccc1)c1ccccc1 | 69.2% | 97.4% (active) | 96% (active) | 56.5% | 96.5% (active) | 96.4% (active)
13 | ICc1nc2ccccc2[nH]1 | 15.6% | -3.6% | 3.65% | -1.75% | -14.5% | 6.1%
14 | O=Cc1ccccc1O.[La] | -7.9% | -28.1% | 14.1% | -5.45% | -7.7% | 2.15%
15 | COc1cc2c(cc1O)CCN[C@H]2C | -1.3% | -25.8% | -0.95% | -4.1% | 3.55% | -1.45%
16 | CC(C)(C)c1cc2c(=O)o[s+]3oc(=O)c(c1)c23 | 10.2% | -8.75% | 6.75% | 1.35% | 6.15% | 14.8%
17 | COc1ccc(CC(C)=O)cc1OC | -10.9% | 6.8% | 19% | 36% | -24.1% | -5.9%
18 | CCOC(=O)c1cc2c(cn1)[nH]c1ccccc12 | 41.2% | 34.2% | 43.4% | 0% | 26.9% | 16.8%
19 | CC(=O)OC1CC2(O)C3CCC4CC(O)CCC4(C)C3CCC2(C)C1C1=CC(=O)OC1 (configuration not stated) | -11.1% | -19.9% | -9.9% | -6.4% | -32.4% | -1.75%
20 | N#CC(C#N)C1CN2CCC1CC2 (configuration not stated) | 1.95% | 13.3% | 15.6% | 24.5% | 4.9% | -26.6%
21 | CC(=[N-])CC(C)=O.CC(=[N-])CC(C)=O.[Cu+2] | 14.9% | 14.5% | 10.8% | -18.3% | -4.4% | 8.2%

Row | Compound | growth inhibition [1] | growth inhibition [2] | growth inhibition [3] | growth inhibition [4] | growth inhibition [5] | growth inhibition [6]
22 | CCC(C)OP(=S)(S)OC(C)CC.[Zn+2] (configuration not stated) | 1.8% | 22.3% | -6% | -5.55% | 25.2% | -5.95%
23 | Cc1ccc(OP(=O)(Oc2ccc(C)cc2)Oc2ccc(C)cc2)cc1.Cc1ccc(OP(=O)(Oc2ccc(C)cc2)Oc2ccc(C)cc2)cc1.Cc1ccc(OP(=O)(Oc2ccc(C)cc2)Oc2ccc(C)cc2)cc1.Cc1ccc(OP(=O)(Oc2ccc(C)cc2)Oc2ccc(C)cc2)cc1.[O-][Cl+3]([O-])([O-])O.[Zn+2] | 3.45% | 9.9% | 0.55% | 6.45% | 5.1% | -21.9%
24 | CC(C)N[C@@H]1CCC[C@H]1O | 4.5% | -0.1% | -17.1% | 11.7% | 4.05% | -19.5%
25 | O=S(=O)(c1ccccc1)c1ccccc1 | -2.9% | 1.55% | 1.6% | -8.05% | 0.1% | -37.9%
26 | CC(C)c1cc2c(c(O)c1O)[C@@]1(C(=O)O)CCCC(C)(C)[C@@H]1CC2 | 91.8% (active) | 93.5% (active) | 93.3% (active) | 92% (active) | 92.3% (active) | 92.3% (active)
27 | CCOC(=O)C1=C(C)/C(=C\c2[nH]c(C)c(C(=O)OCC)c2C)N=C1C | 8.95% | 13.7% | 23% | 8.95% | 19.5% | 19.9%
28 | c1ccc(CN2C3c4ccccc4C2c2ccccc23)cc1 | -0.15% | -2.2% | -4% | -12.3% | -2.8% | 3%
29 | CCOP(=O)(OCC)C(N)Cc1c[nH]c2ccccc12 (configuration not stated) | 13.9% | -5.85% | -16.8% | 16.4% | 11.6% | 4.9%
30 | CCOC(=O)C(Br)CBr (configuration not stated) | 6.35% | -17.9% | 4.85% | -2.3% | -16.1% | 23.1%
31 | Cc1ccc2c(c1)C(=S)N1CSCC1c1nncn1-2 (configuration not stated) | 30.6% | 30% | 28.9% | 20.9% | 13.4% | 35.8%
32 | CCC(=O)OC1(c2ccccc2)CCN(CCC(=O)c2ccccc2)CC1 | 45.5% | 28.4% | 36.8% | 19.2% | 36.8% | 25.9%
33 | CN(C)c1ccc([N+](=O)[O-])c([N+](=O)[O-])c1 | -14.8% | -12.5% | -7.75% | 7.95% | -12.4% | -3.05%
34 | CC(C)=CCN=C(N)N | -9.15% | -51.1% | -17.3% | -8% | -37.1% | -28.7%
35 | C1CCC(N([P-]P([P-]N(C2CCCCC2)C2CCCCC2)N(C2CCCCC2)C2CCCCC2)C2CCCCC2)CC1.[C-]#[O+].[C-]#[O+].[C-]#[O+].[C-]#[O+].[C-]#[O+].[C-]#[O+].[Fe].[Fe] (configuration not stated) | -20.7% | -28.1% | -23.2% | -8.1% | 2.2% | -24.4%
36 | CCC(C(C)C)C1NC1C(C)C1CCC2C3CC=C4CC(OC(C)=O)CCC4(C)C3CCC12C (configuration not stated) | 95.8% (active) | 99.2% (active) | 99.1% (active) | 98.3% (active) | 98.6% (active) | 98.7% (active)
37 | CCOC(=O)C(C)(Br)CC (configuration not stated) | -19.4% | -3.25% | -17.4% | -81.4% | -22.1% | -7.8%
38 | CC(C)OP(=O)(OC(C)C)C(N(C)C)P(=O)(OC(C)C)OC(C)C.[Cl][Sn]([Cl])([Cl])[c]1ccccc1 | -10.9% | -10.2% | 2.1% | 28.8% | 7.85% | 1.5%
39 | O=C(CCN1CC=C(c2ccccc2)CC1)c1ccc(F)cc1 | 76.5% (active) | 51.5% | 88.6% (active) | 67.5% | 64.2% | 92.3% (active)
40 | COc1cc(C)c(OP(=O)(OC)OC)cc1C | 15.3% | 0.7% | 13.6% | 59.1% | 1.7% | -0.65%
41 | O=C(O)c1c(Cl)n(Cc2cc(Cl)ccc2Cl)c2ccccc12 | 4.5% | 14.3% | 19.9% | 19.9% | 11.3% | 22.2%
42 | O=c1ccn(C2OC(CO)C(O)C2[Se]c2ccccc2)c(=O)[nH]1 (configuration not stated) | 4% | -9.45% | 16.8% | 6.05% | 7.2% | 27.1%
